# Laboratory results taken from the supplement of paper PMC11417369.
# Whole data set: some 25,000 sequences, median “ln(normalized median fluorescence intensity)” near 6.7, cut for the highest 2% near 10. Shown is part of a subset that was picked to be rich in the highest values.
# System: PfHDP1 homeodomain (GST-tagged)
# Assay: gcPBM binding intensity (ln(normalized median fluorescence intensity)); higher = stronger DNA binding
# Summary of the method: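 The highest Masliner-normalised natural-log median intensity across replicate spots of either probe orientation is reported as binding intensity. GST-tagged P. falciparum DNA-binding domains expressed in E. coli were applied for 1 h to an Agilent 4 × 180k array of primer-extended double-stranded 36-bp intergenic genomic probes plus negative controls, and bound protein was detected with Alexa488 anti-GST antibody and scanned at 488 nm.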
row,Sequence,gcPBM binding intensity (ln)
1,ATAAAATATAGGTATGCACACACATATACTTCTGTG [CACACA_site8398],8.84
2,ATATATATATATATATGTACATATTTTTAATTATAA [XGTACX_site7444],9.45
3,TATGTATATATATTAACACACAAAAAAAAAAAAAAA [CACACA_site1812],6.2
4,TATATATATATATATTGTACTAATTGTGCAAATGAG [XGTACX_site682],10.9
5,AATGAATCCTTATATACACACATTATTATATTATAT [CACACA_site3108],7.23
6,TTATGGTGCAACATTATGCACACCGTTAAATAACTA [CACACA_site3846],11.4
7,TTATATTTTACAAATGCACACATAATTTTTTTTTTT [CACACA_site8890],9.76
8,CCACAAGTATATAGTAGTACAATTTTTTTCTCTTTA [XGTACX_site4403],6.12
9,TTTTGAATATTTGGTCGTACGTAAAAATAGATAATT [XGTACX_site5755],6.75
10,ACATAATTATTATGCACACATATTTTTATGTATTTA [CACACA_site698],10.2
11,AAATACATACATTAATGTACAAATAGAAACACTCTT [XGTACX_site1512],6.85
12,TTTATTAATAGACACACACACACACGCAAAATAAAA [CACACA_site6255],7.16
13,GTATATAATTTATGTGCACACACTCCTATTTTTAGC [CACACA_site49],11.1
14,TATTTTGTATTCATTTGTCACATATAATAGATAGGA [TGCATGCA_negctrl_site9],6.82
15,AATATGAAATATATTACACACATTTATATGTTGAAA [CACACA_site1427],6.31
16,TTAAATTACTAATGTGCACACATACTAACGTTTAAA [CACACA_site3573],11
17,GATAATAATAAACAACCACACACAAAAAAACAAAAA [CACACA_site9074],7.01
18,AGTGAGAAATACATAATAATACATTATGTGCATATT [XGTACX_negctrl_site247],10.7
19,CAAAAAAATGTGAAGGCATGCAAATATGTAAAATAA [TGCATGCA_site921],7.26
20,TTATAATTTAATAAATGTACATAAATAATATACATA [XGTACX_site7271],6.14
21,CACTTCATAAAAATTGCACACATATAATAATGTACA [CACACA_site8692],10.1
22,TATGTGCACCCATATACACACACAAATACAATGATA [CACACA_site8295],10.7
23,TACATATTGCACAAATAAAAAAGAACAAAAAAAAAA [CACACA_negctrl_site1200],10.9
24,TATAAATATAAATACACACACACATCAATACAGATA [CACACA_site5850],6.87
25,TTTATGAAATGTTGCACACAAAAAACAACATGTTTT [CACACA_site1440],9.63
